# Assay outcomes as filed in PubChem BioAssay.
# In the library only some 2.7% were active in any assay of this set; here they are far more common.
# KLK7 zymogen act – proKLK7 (human) activation, primary screen | purified proKLK7, EDANS-DABCYL substrate fluorescence; 100% is mature enzyme control, 0% vehicle | 0.9% of 370,000 active | P49862 | activation, % at 7 µM;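 active = activation above the mean of all tested compounds plus 3 SD, computed per campaign excluding outliers beyond control limits, cut at about 13% in these data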
# Neddyl block – blocks human cullin neddylation | 0.58% of 360,000 active | TR-FRET cullin neddylation, biochemical | P61081+Q13564 | AID 651699 | calls only at 25 µM; in the data active = inhibition above about 36%
# PfGluPho inh – PfG6PD (Plasmodium falciparum) enzyme inhibition. inhibition, % at 20 µM. PfGluPho enzyme, NADPH resazurin-diaphorase fluorescence. 0.78% of 350,000 active;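 active = inhibition reaching at least a set limit at 20 µM in the primary screen, cut at about 59% in these data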;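 note: 0% = DMSO wells with substrate and 100% = DMSO wells lacking glucose-6-phosphate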
# FAS-TE inh – inhibitors of human fatty acid synthase thioesterase domain; P49327; 0.67% of 360,000 active; recombinant FAS-TE, OMFH fluorogenic substrate, fluorescence endpoint; inhibition, % at 15 µM;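 active = compounds whose normalised, plate-corrected inhibition of enzyme fluorescence in the single-dose primary screen is 50% or more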;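 note: 0% = DMSO with enzyme and 100% = substrate without enzyme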
# Numbers without * were called inactive; i = inactive; x = no result given; + = active, no number.
SMILES,KLK7 zymogen act,Neddyl block,PfGluPho inh,FAS-TE inh
Cc1cccc(/C=N/NC(=O)CN2CCCCCCC2)c1,0,i,-9,-6
NC(=O)C1CCN(C2=C(NS(=O)(=O)c3ccccc3)C(=O)c3ccccc3C2=O)CC1,1,i,-4,-3
Cc1cccc(NC(=O)C2CCCN2S(=O)(=O)c2cccc3cccnc23)c1C (stereo not given),0,x,x,x
CC1(c2nnnn2Cc2ccccc2)CCCCC(=O)N1Cc1cccs1 (stereo not given),0,x,x,x
CCC1=C/C(=C/c2sc3ccccc3[n+]2CC)CC(C)(C)C1,0,x,61*,x
COCCCNC(=O)c1ccc2c3c(onc13)-c1ccccc1C2=O,x,i,16,5
O=[N+]([O-])c1ccc2nc(-c3ccncc3)[nH]c2c1,0,i,35,8
c1ccc2nc(N3CCCC3)c(N3CCCC3)nc2c1,2,+,8,10
COc1ccccc1/C=C/c1nc(S(=O)(=O)c2ccccc2)c(NCCN(C)C)o1,-2,+,-11,-4
CCOC(=O)c1ccc(N2C(=O)C=CC2=O)cc1,x,i,66*,3
COc1cc(/C=N/NC(=O)c2sc3nc(C)cc(C)c3c2N)ccc1O,-3,+,10,-7
COC(=O)c1ccc2c(=O)n(CCCCCC(=O)O)c(=O)[nH]c2c1,-11,+,4,-9
O=C(c1cc(COc2cccc3cnccc23)on1)N1CCCC(CCCO)C1 (stereo not given),7,+,-24,-1
COc1ccc(Cn2cc(CN3CC(N4CCN(CCO)CC4)CS3(=O)=O)nn2)cc1 (stereo not given),0,i,x,-9
O=C(NCc1cccs1)c1cnc2ccccn2c1=O,x,i,-1,5
COc1ccc2oc(C(=O)OC(C)C(=O)N(C)c3ccccc3)c(C)c2c1 (stereo not given),-1,+,3,13
CC(Oc1ccc2c(-c3ccccc3)cc(=O)oc2c1)C(=O)NC(Cc1c[nH]c2ccc(O)cc12)C(=O)O (stereo not given),0,i,-10,-4
CN(CC#CC1=CCCCC1)/C(N)=N/C(=O)OCc1ccccc1,0,x,x,x
O=C1NC(Cc2ccccc2)c2nc3ccc(Cl)cc3c(=O)n2-c2ncccc21 (stereo not given),0,i,18,3
Cc1ccc(-c2nc(C3CCCN(S(=O)(=O)c4cccs4)C3)no2)cc1 (stereo not given),0,x,x,x
CCOc1ccccc1N(C(=O)c1snc(C(N)=O)c1N)C(C(=O)NCc1ccccc1)c1ccc(O)cc1 (stereo not given),-1,+,0,1
CCOC(=O)CC[C@H]1CC[C@]2(CCCN(C(=O)c3ccno3)C2)O1,-1,x,x,x
COC(=O)CN(Cc1cn(Cc2ccccc2)nn1)S(=O)(=O)c1ccccc1Br,1,x,x,x
COCc1cc(C)nc2sc(C(=O)Nc3ccccc3C)c(N)c12,3,+,3,-4
COc1ccccc1NC(=O)OC[C@@H]1CSCCS(=O)(=O)N1,0,x,x,x
SMILES,KLK7 zymogen act,Neddyl block,PfGluPho inh,FAS-TE inh
Cc1nc2ccc(N)cc2c(=O)n1Cc1ccc(Cl)cc1,3,x,1,-11
O=C(NN1C(=O)c2ccccc2NC1c1ccccn1)c1ccccc1 (stereo not given),-7,+,-2,-9
CCCc1cc(-c2nc(N)ncc2-c2ccc3c(c2)OCCCO3)c(O)cc1OC,0,i,71*,33
CCOC(=O)C(C(=O)OCC)c1cc(Br)c2noc3c2c1C(=O)c1ccccc1-3,-2,i,84*,-78
CC(C(=O)NCC1CCCO1)N(C(=O)c1snc(C(N)=O)c1N)c1cccc(F)c1 (stereo not given),8,+,-15,-8
CCOC(=O)/C(O)=C(\C#N)c1nc2ccccc2[nH]1,-1,+,-4,-2
COc1ccc(-n2c(SCC(=O)N3CCCCC3C)nnc2-c2ccncc2)cc1 (stereo not given),1,x,x,x
Nc1c(C(=O)c2ccccc2)sc2nsc(SCCN3CCOCC3)c12,1,i,58,-13
C[C@H](O)[C@@H]1C(=O)N2CCc3c([nH]c4c(-c5ccccc5)cccc34)[C@@H]2C[C@@H]1N(C)CC1CCCCC1,-6,x,x,x
CC(C)=CCC/C(C)=C/CN1CC(=O)N2[C@H](C[C@@]3(n4ccc5ccccc54)c4ccccc4N(S(=O)(=O)c4ccccc4)[C@@H]23)C1=O,0,x,x,x
CCOC(=O)CC[C@H]1CC[C@]2(CCCN(S(C)(=O)=O)C2)O1,0,x,x,x
c1csc(-c2nc3c4ccccc4c4ccccc4c3[nH]2)c1,18*,x,42,23
O=C(CCN1CCN(c2ccccc2)CC1)N/N=C/c1ccccc1O,-71,+,-14,-4
CCCCN(CC)Cc1c(O)ccc2c(-c3ccccc3)cc(=O)oc12,7,+,3,-2
COc1ccc(C(=O)N/N=C/c2ccc(OC)c(COc3ccc(F)cc3)c2)cc1,-3,i,2,16
